CYP2C19 inh = blocks human cytochrome P450 2C19. P33261. 96,000 compounds, 21% hits. CYP2C19 Supersomes, luciferin-H EGE luminescence, 30 min. inhibition, % at 5 µM;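 active means CYP2C19 inhibition above a set limit at 5 µM in the primary screen, cut at about 50% in these data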;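 further: plate controls were negative control wells for no effect and 2.5 mM tranylcypromine positive control for full effect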
CYP2C9 inh = human CYP2C9 inhibition; P11712; CYP2C9 Supersomes, luciferin-H conversion, luminescence; inhibition, % at 5 µM; 96,000 compounds, 20% hits; AID 777;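 active means blocking of liver enzyme CYP2C9 beyond about 50% at 5 µM, limit read from the data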
Target sequence (P11712 whole entry, looked up): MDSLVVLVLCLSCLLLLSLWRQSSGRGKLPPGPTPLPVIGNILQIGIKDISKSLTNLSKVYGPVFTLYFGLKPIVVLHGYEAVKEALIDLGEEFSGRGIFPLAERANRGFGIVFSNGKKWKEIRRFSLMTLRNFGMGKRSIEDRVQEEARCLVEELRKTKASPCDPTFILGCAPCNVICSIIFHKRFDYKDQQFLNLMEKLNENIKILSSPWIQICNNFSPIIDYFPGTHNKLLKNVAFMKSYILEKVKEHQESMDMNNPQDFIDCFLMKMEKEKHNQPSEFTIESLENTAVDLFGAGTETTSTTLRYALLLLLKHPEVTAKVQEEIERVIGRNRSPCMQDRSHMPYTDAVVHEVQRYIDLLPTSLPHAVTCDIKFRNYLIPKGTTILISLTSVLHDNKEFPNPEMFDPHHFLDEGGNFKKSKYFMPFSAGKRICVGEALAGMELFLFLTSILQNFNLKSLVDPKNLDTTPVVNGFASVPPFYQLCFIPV
CYP2C19 activ = cytochrome P450 2C19 (human) activation; P33261; recombinant CYP2C19, luciferin-H EGE luminescence; hits give high values; 0 = fully inhibited enzyme, 1 = untreated enzyme; activation factor at 5 µM; 96,000 tested, under 10 active;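 active means activation factor of at least 2 at 5 µM in the primary screen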;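 further: 0 = wells with 2.5 mM tranylcypromine and 1 = vehicle-only wells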
CYP2C9 act = increases human cytochrome P450 2C9 activity; 96,000 compounds, 1.4% hits; recombinant CYP2C9, luciferin-H conversion, luminescence; hits give high values; factor 1 = untreated enzyme, 0 = blocked; AID 1024; activation factor at 5 µM; P11712;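 active means activation factor of 2 or more for CYP2C9 at a 5 µM dose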;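 further: 0 = sulfaphenazole-blocked wells and 1 = vehicle-only wells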
Pyk2 oligo antag = Pyk2 (human) oligomerization antagonism | Q14289 | Q293 cells, Pyk2 FERM NanoBiT luminescence; hits give low values | z-score (the deposit names both 25 µM and 10 µM) | 99,000 compounds, 0.83% hits | AID 1347419;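 active means Z-score of -3 or lower, scaled per plate to the spread of control and sample wells; inactive means z-score above -3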;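 further: negative z-score means lost luminescence so less FERM oligomerization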
Cav32 inh = inhibitors of human Cav3.2 T-type calcium channel; O95180; Cav3.2-expressing cells, Fluo-4 calcium fluorescence FDSS; hits give low values; B-score at 10 µM; 100,000 compounds, 4% hits; AID 449739;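 active means single-dose well whose peak fluorescence ratio is a statistical outlier from its plate by either plate-standardised score or position-corrected B-score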
Starred values were filed as active, the others as inactive. Only some compounds are listed: those with a hit (about 27% of all), similar ones and a draw of the others.

`O=C(O)c1ccc(NC(CSCc2cccc(F)c2)C(=O)O)c([N+](=O)[O-])c1` (stereo not drawn) gave CYP2C19 inh -15.2, CYP2C9 inh 61.9*, CYP2C19 activ 1.2, CYP2C9 act 0.4, Pyk2 oligo antag -0.58 and Cav32 inh 0.713.
COc1cc(CNc2ccccc2Oc2cc(=O)n(C)c(=O)n2C)cc(OC)c1OC was read as CYP2C19 inh 48.7, CYP2C9 inh 43.4, CYP2C19 activ 0.5, CYP2C9 act 0.6, Pyk2 oligo antag 0.36 and Cav32 inh -0.547.
Screening CCCCNC(=O)COC(=O)c1ccc(Cl)c(S(=O)(=O)N2CCCC2)c1 returned CYP2C19 inh 73.6*, CYP2C9 inh 24.6, CYP2C19 activ 0.3, CYP2C9 act 0.8, Pyk2 oligo antag -0.16 and Cav32 inh 3.56.
For CN1CCN(C(=O)c2ccccc2-c2ccccc2C(=O)O)CC1 the results were CYP2C19 inh -15.6, CYP2C9 inh -21.1, CYP2C19 activ 1.2, CYP2C9 act 1.2, Pyk2 oligo antag 0.34 and Cav32 inh -0.241.
For CCc1c(O)nc(SCC(=O)Nc2ccccc2OC)[nH]c1=O the results were CYP2C19 inh 27.5, CYP2C9 inh 38.3, CYP2C19 activ 0.7, CYP2C9 act 0.6, Pyk2 oligo antag 0.33 and Cav32 inh -0.856.
`CCOc1ccc(-n2nc3c(=S)[nH]nc(C)c3c2C)cc1` gave Pyk2 oligo antag -0.81.
`COc1cccc(NS(=O)(=O)c2c(C)n(C)c(=O)n(C)c2=O)c1` gave CYP2C19 inh 15.1, CYP2C9 inh 0.0, CYP2C19 activ 0.8, CYP2C9 act 1 and Cav32 inh -0.0397.
For Fc1ccc(-c2nn3c(C4COc5ccccc5O4)nnc3s2)cc1 (stereo not drawn) the results were CYP2C19 inh 6.8, CYP2C9 inh 49.0, CYP2C19 activ 0.9, CYP2C9 act 0.5 and Pyk2 oligo antag 0.57.
For COc1cc(CCC(O)CC(=O)CCc2ccccc2)ccc1O (stereo not drawn) the results were Cav32 inh -0.167.
For CCCn1c(=O)c2ccccc2n2c(SCC(=O)c3ccccc3)nnc12 the results were CYP2C19 inh 37.5, CYP2C9 inh 55.0*, CYP2C19 activ 0.6, CYP2C9 act 0.4, Pyk2 oligo antag 0.46 and Cav32 inh -1.14.
Cn1nc(C(=O)Nc2c(-c3ccccc3)nc3sccn23)c2ccccc2c1=O was read as CYP2C19 inh -10.9, CYP2C9 inh -10.8, CYP2C19 activ 1.1, CYP2C9 act 1.1, Pyk2 oligo antag 0.66 and Cav32 inh -0.02.
`CCOc1ccc2[nH]cc(C(=O)N3CCN(CC)CC3)c(=O)c2c1` gave CYP2C19 inh -7.4, CYP2C9 inh -1.2, CYP2C19 activ 1.1, CYP2C9 act 1, Pyk2 oligo antag 0.97 and Cav32 inh -0.797.
`CCCn1c(=O)c2ccccc2n2c(SCCOc3ccccc3F)nnc12` gave CYP2C19 inh 55.8*, CYP2C9 inh 46.2, CYP2C19 activ 0.4, CYP2C9 act 0.5, Pyk2 oligo antag 0.65 and Cav32 inh -0.217.
For Cc1noc(C)c1COC(=O)CCc1nc2ccccc2s1 the results were CYP2C19 inh 58.8*, CYP2C9 inh 48.4, CYP2C19 activ 0.4, CYP2C9 act 0.5, Pyk2 oligo antag 0.62 and Cav32 inh 0.325.
CCn1c(CNC(=O)c2ccco2)nnc1SCC(=O)Nc1ccc(Br)cc1F was read as Pyk2 oligo antag 0.5 and Cav32 inh -0.245.
For Cc1cccc(N2CCN(C(=O)CN3CCOc4ccccc43)CC2C)c1 (stereo not drawn) the results were CYP2C19 inh 93.7*, CYP2C9 inh 53.9*, CYP2C19 activ 0.1, CYP2C9 act 0.5 and Cav32 inh 0.0751.
CCOc1ccc(NCc2cc3c(C(C)(C)C)nn(-c4ccccc4)c3[nH]c2=O)cc1 was read as CYP2C19 inh 15.4, CYP2C9 inh 58.7*, CYP2C19 activ 0.8, CYP2C9 act 0.4, Pyk2 oligo antag -1.44 and Cav32 inh 0.268.
For O=C(Oc1ccc2c3c(c(=O)oc2c1)CCCC3)c1ccco1 the results were CYP2C19 inh 23.7, CYP2C9 inh -114.0, CYP2C19 activ 0.8, CYP2C9 act 2.1* and Pyk2 oligo antag 1.32.
Cn1c(Cc2cccs2)nnc1SCc1nc2ccccc2[nH]1 was read as CYP2C19 inh 58.7*, CYP2C9 inh 2.7, CYP2C19 activ 0.4, CYP2C9 act 1, Pyk2 oligo antag -0.92 and Cav32 inh 1.07.
Screening CCS(=O)(=O)N1CCN(C(=O)c2ccc(-c3ccccc3)cc2)CC1 returned CYP2C19 inh -14.5, CYP2C9 inh -9.3, CYP2C19 activ 1.1, CYP2C9 act 1.1, Pyk2 oligo antag 1.36 and Cav32 inh 0.101.
`O=C(c1cccc(Cl)c1)c1nn(-c2ccccc2)c(=O)cc1C(F)(F)F` gave CYP2C19 inh 41.9, CYP2C9 inh 27.7, CYP2C19 activ 0.6, CYP2C9 act 0.7, Pyk2 oligo antag -2.28 and Cav32 inh -3.1.
`O=S(=O)(c1ccc2c(c1)OCCO2)N1CCN(Cc2ccc3c(c2)OCO3)CC1` gave CYP2C19 inh 94.5*, CYP2C9 inh 89.3*, CYP2C19 activ 0.1, CYP2C9 act 0.1, Pyk2 oligo antag -1.27 and Cav32 inh -0.159.
`COCCn1c(SCc2nc3ccccc3s2)nc2ccccc21` gave CYP2C19 inh 100.2*, CYP2C9 inh 85.9*, CYP2C19 activ 0, CYP2C9 act 0.1, Pyk2 oligo antag -0.36 and Cav32 inh -2.4.
Screening Cc1nc2ncnn2c(N2CCC(C(=O)NC3CCCC3)CC2)c1Cc1ccccc1 returned CYP2C19 inh 66.3*, CYP2C9 inh 60.0*, CYP2C19 activ 0.3, CYP2C9 act 0.4, Pyk2 oligo antag 0.42 and Cav32 inh 0.756.
Screening Cc1ccc(NC2=NC(=S)N(CC#N)C23CCCCC3)cc1 returned Pyk2 oligo antag 0.35 and Cav32 inh -0.337.
COc1cc(OC)cc(-n2nc(C(=O)N3CC(C)CC(C)C3)c3ccccc3c2=O)c1 (stereo not drawn) was read as Pyk2 oligo antag -0.98 and Cav32 inh -1.47.
CCC1Sc2ccccc2N(CC(=O)NCc2ccc3c(c2)OCO3)C1=O (stereo not drawn) was read as CYP2C19 inh 71.8*, CYP2C9 inh 40.1, CYP2C19 activ 0.3, CYP2C9 act 0.6, Pyk2 oligo antag -0.91 and Cav32 inh -0.0445.
For O=C(O)C1C2C=CC(C2)C1C(=O)OC1CC2CCC1C2 (stereo not drawn) the results were CYP2C19 inh 35.8, CYP2C9 inh 41.9, CYP2C19 activ 0.6, CYP2C9 act 0.6, Pyk2 oligo antag 0.2 and Cav32 inh 0.518.
`CCc1nnc(NC(=O)CSc2nc3cccnc3n2Cc2ccccc2)s1` gave Pyk2 oligo antag -1.55 and Cav32 inh -0.759.
CCOC(=O)Cc1csc(NC(=O)c2csc3c2CCCC3)n1 was read as CYP2C19 inh 64.9*, CYP2C9 inh 74.8*, CYP2C19 activ 0.4, CYP2C9 act 0.3, Pyk2 oligo antag -0.45 and Cav32 inh -2.07.

Source: PubChem BioAssay (several laboratories)
